# Source: PubChem BioAssay AID1220 (Sanford-Burnham Center for Chemical Genomics, 2008)
# Out of some 190,000 compounds screened, about 1,300 (0.68%) were called active. The sample as a whole holds a higher share of actives than the screen did. Unmarked numbers belong to inactive results. Cut-off read from the data, not from the text of the source: active = inhibition above about 50%; inactive = the rest.
# Target: Mannose-6-phosphate isomerase (Homo sapiens) (UniProt P34949)
# Experiment: human PMI inhibitors, high substrate, primary screen, biochemical, fluorescence intensity, high mannose 6-phosphate (AID 1220)
# Details: recombinant PMI enzyme, coupled fluorescence intensity; at 20 µM; stronger effect = higher value
# Chain of Mannose-6-phosphate isomerase (Homo sapiens) (P34949 whole entry, looked up): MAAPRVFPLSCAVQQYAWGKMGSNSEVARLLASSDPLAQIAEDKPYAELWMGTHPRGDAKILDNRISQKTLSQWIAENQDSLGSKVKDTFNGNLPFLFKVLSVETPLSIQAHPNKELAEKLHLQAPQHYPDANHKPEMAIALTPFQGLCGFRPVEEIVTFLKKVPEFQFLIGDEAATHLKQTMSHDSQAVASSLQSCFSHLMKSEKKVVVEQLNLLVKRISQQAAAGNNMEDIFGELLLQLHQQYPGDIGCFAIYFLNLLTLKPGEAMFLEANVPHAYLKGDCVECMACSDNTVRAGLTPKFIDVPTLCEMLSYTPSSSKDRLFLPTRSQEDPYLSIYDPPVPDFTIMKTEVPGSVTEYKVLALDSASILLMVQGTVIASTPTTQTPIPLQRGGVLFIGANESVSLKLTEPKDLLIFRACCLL
row,SMILES,inhibition
1,CC1=C(C#N)c2nc(N)c(C#N)c(C)c2/C1=C\c1ccc(C)cc1,-35.8%
2,CS(=O)(=O)c1ccccc1-c1nc(-c2cccc(Cl)c2)no1,9.9%
3,O=[N+]([O-])c1cc(Cl)c2cccnc2c1O,47.2%
4,CCOc1ccccc1NC(=O)CN(c1ccc(OC)cc1OC)S(=O)(=O)c1ccccc1[N+](=O)[O-],-0.9%
5,CC(C)(C)NCc1cc2ccccc2[nH]c1=O,6.8%
6,O=[N+]([O-])c1cc(C(F)(F)F)ccc1NCCOc1ccccc1,9%
7,N#CC1=C2SCN(Cc3ccco3)CN2C(=O)CC1c1c(F)cccc1Cl (stereo not given),-26.5%
8,O=C(N/N=C/c1cccc([N+](=O)[O-])c1)c1ccc(COc2ccccc2-c2ccccc2)cc1,0.3%
9,CCN1CCc2c(C#N)c(N3CCCCC3)nc(NCc3ccccc3)c2C1,32.5%
10,Cc1ccc(-n2[nH]c3c4c(ccc3c2=O)C(=O)c2ccccc2C4=O)cc1,13.1%
11,Cc1ccc2[nH]c(=O)c(-c3nc4ccccn4c3NCc3ccco3)cc2c1,-4.9%
12,COc1ccccc1-n1c(N)c(C(=O)NCC2CCCO2)c2nc3ccccc3nc21 (stereo not given),-18.2%
13,COc1ccc(NS(=O)(=O)c2cccc(NC(=O)CCS(=O)(=O)c3ccccc3)c2)cc1,8.9%
14,COc1ccc2ccccc2c1C(O)c1nccn1C (stereo not given),64.7% (active)
15,COc1ccc(N2C(=O)/C(=C\c3ccco3)N=C2SCC(=O)N(C(C)C)C(C)C)cc1Cl,2.5%
16,S=C(Nc1ccc2c(c1)OCO2)Nc1ccc2c(c1)OCO2,62.3% (active)
17,CN(CCO)c1cc(N2CCN(C(=O)c3ccco3)CC2)c2nonc2c1[N+](=O)[O-],12.4%
18,COc1ccc2nc(C)cc(SCC(=O)NNC(=O)COc3cccc4ccccc34)c2c1,-3%
19,COc1ccc(CCNC(=O)COC(=O)/C=C/c2cc(OC)c(OC)c(OC)c2)cc1OC,-0.4%
20,Cc1ccc(NS(=O)(=O)c2cc([N+](=O)[O-])ccc2NNC(=S)Nc2cc(C)ccc2C)c(C)c1,9.1%
21,COC(=O)N/N=C/c1cn(Cc2ccccc2Cl)c2ccccc12,16.8%
22,COc1ccc2c(c1)OC13CCN(C)CC1C2C(C(=O)c1ccc(F)cc1)C(=O)N3 (stereo not given),-3.5%
23,Cc1[nH]c(=S)[nH]c(=O)c1CCCO,5.3%
24,CCOc1ccccc1-c1c2cc(O)c(=O)cc-2oc2cc(O)c(O)cc12,42%
25,CCN(CC)C1=CC2=CC(=C(C#N)C#N)CCC2CC1 (stereo not given),50.6% (active)

row,SMILES,inhibition
1,Cc1ccc(C(=O)c2c[nH]cc2-c2ccccc2)cc1,4.1%
2,CCC(NC(C)C)C(O)c1ccc(O)c2[nH]c(=O)ccc12 (stereo not given),11.5%
3,COc1cccc(/C=N/NC(=O)C(=O)N/N=C/c2cccc(OC)c2O)c1O,-27.8%
4,Cc1ccc2c(c1)/C(=N/N1C(=O)c3ccccc3C1=O)C(=O)N2,8.4%
5,Cc1cc(C)c(C(=O)Nc2ccc(S(=O)(=O)Nc3onc(C)c3C)cc2)c(C)c1,7.8%
6,CNc1nc2[nH]c(=O)c3c(c2s1)OC(N)=C(C#N)C3c1ccccc1 (stereo not given),52% (active)
7,COc1cc(C2NC(=O)NC(O)(C(F)(F)F)C2C(=O)c2ccc(Cl)cc2)ccc1O (stereo not given),2.5%
8,O=C(Nc1ccc(F)cc1)Nc1ccc(N2CCOCC2)c2nonc12,38%
9,O=C(Oc1c(Cl)cc(Cl)c2cccnc12)c1cccs1,1.8%
10,Oc1ccc(COCc2ccccc2)c2cccnc12,46.2%
11,O=C(COc1ncnc2cc([N+](=O)[O-])ccc12)N(CCc1ccccc1)Cc1ccccc1,16.7%
12,Oc1c(Br)cc(Br)cc1C=Nc1ccc2c(c1)OCCO2,59.7% (active)
13,CCC(C)NS(=O)(=O)c1ccc(F)c(C(=O)Nc2c(F)cc(F)cc2Br)c1 (stereo not given),-19.4%
14,O=C(/C=C/c1ccc(-c2ccccc2[N+](=O)[O-])o1)c1ccc(Br)cc1,-32.8%
15,CC(=O)Nc1cc(Cl)c(N=Cc2ccc(O)cc2O)cc1Cl,63.3% (active)
16,Cn1cccc1C(=O)C(=O)Nc1ccc(Cl)cc1,-0.1%
17,CNC(=O)/C(C#N)=C/c1ccc(-c2ccccc2[N+](=O)[O-])o1,61% (active)
18,N#Cc1nc(-c2cccs2)oc1NCC1CCCO1 (stereo not given),0.2%
19,COc1ccc2c([N+](=O)[O-])c(Cl)[nH]c2c1,67.9% (active)
20,CCOC(=O)Cn1c(-c2cccnc2Cl)nc2cc(Cl)c(Cl)cc21,21.1%
21,O=C(NCc1ccco1)C1Cc2ccccc2CN1C(=O)c1ccco1 (stereo not given),-0.2%
22,Cc1ccc(OCCOc2ccc(Br)cc2/C=N\NC(N)=O)cc1,4%
23,CCN1C(=O)/C(=C/C=C2/Sc3ccc4ccccc4c3N2CCO)SC1=S,-5.4%
24,CCCc1[nH]n(-c2nc3ccccc3s2)c(=O)c1C=NCC1CCCO1 (stereo not given),51% (active)
25,COc1cc(CN2CCC(C(=O)NC3CCCC3)CC2)cc(OC)c1O,63.9% (active)
